Twelve compounds from PubChem BioAssay (NCI) can be followed below.

About 83,000 compounds went through this panel and 20% of them were active in at least one assay; those are over-represented in the sample as a whole.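 Growth was measured after 48 h exposure to one concentration of compound in 96-well plates. Values under 10 count as active.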 A number with no mark means an inactive call. The source made the active and inactive calls.

What all share (experiment): NCI-60 one-dose screen, 48 h (100 = growth as untreated, 0 = no growth, -100 = all killed)
Test [1] concerns DU-145 prostate. As to conditions: 10 µM unless noted.
Test [2] concerns K-562 leukemia. As to conditions: 10 µM unless noted.
Test [3] concerns MALME-3M melanoma. As to conditions: 10 µM unless noted.
The subject of test [4] is MDA-MB-231 breast. As to conditions: 10 µM unless noted.
In test [5] the test system is RXF 393 renal. As to conditions: 10 µM unless noted.
Test [6] deals with SF-268 CNS. As to conditions: 10 µM unless noted.
The test system of test [7] is SF-295 CNS. As to conditions: 10 µM unless noted.
In test [8] the test system is SF-539 CNS. As to conditions: 10 µM unless noted.
For test [9], the system named is UACC-257 melanoma. As to conditions: 10 µM unless noted.
Test [10] relates to M14 melanoma. As to conditions: 10 µM unless noted.
In test [11] the test system is HCT-15 colon. As to conditions: 10 µM unless noted.
In test [12] the test system is HT29 colon. As to conditions: 10 µM unless noted.
The subject of test [13] is SNB-19 CNS. As to conditions: 10 µM unless noted.
The test system of test [14] is U251 CNS. As to conditions: 10 µM unless noted.
For test [15], the system named is PC-3 prostate. As to conditions: 10 µM unless noted.
Test [16] has as its system SK-MEL-5 melanoma. As to conditions: 10 µM unless noted.
In test [17] the test system is UACC-62 melanoma. As to conditions: 10 µM unless noted.
For test [18], the system named is LOX IMVI melanoma. As to conditions: 10 µM.
Test [19] relates to SK-MEL-28 melanoma. As to conditions: 10 µM unless noted.
Test [20] concerns SNB-75 CNS. As to conditions: 10 µM unless noted.

On to `COc1c(F)ccc(C(=O)Nc2ccc3nc(NC(=O)C4CCCN(S(=O)(=O)c5ccc(Br)c(F)c5)C4)sc3c2)c1F` (centres undefined), for which the growth in test [1] was 102%; in [2], 62.5%; in [3], 95.6%; in [4], 83.5%; in test [5], -1.15% (active); in test [6], 96.7%. Also, the growth in test [7] was 72.5%; in test [8], 64.5%; in test [9], 80.7%; in [10], 80.7%; in test [11], 73.6%; in [12], 78.2%. Also, the growth was 81.9% in test [13]; 69.8% in [14]; 62.6% in test [15]; 85.7% in [16]; 72% in test [17]; 78.9% in [18]. Besides, the growth in test [19] is 99.6%.
As to `CC1(C)CC[C@]2(C(=O)O)CC[C@]3(C)C(=CCC4[C@@]5(C)C[C@@H](O)[C@@H]6OC(c7ccco7)OC[C@@]6(C)C5CC[C@]43C)C2C1` (some centres undefined), the growth in test [1] was 29.1%; in test [2], 21.2%; in [3], 9.79% (active); in test [4], 59.7%; in [5] it was 32.4%; in test [6] it was 31.9%. Besides, the growth was 24.5% in test [7]; 21.9% in test [8]; 1.3% (active) in test [9]; 23.3% in [10]; 20.7% in test [11]; 21.3% in [12]. Further, the growth in test [13] was 28.4%; in test [14], 16.8%; in test [15], 20.8%; in test [16] it was -33.2% (active); in [17], -7.05% (active); in test [18], 22.9%. Also, in test [19], the growth is 24.9%.
Consider `COc1ccc(-c2nc3cc(C)ccc3n2CC(=O)N=Nc2c(O)[nH]c3ccc(Br)cc23)cc1`, for which the growth was 16.1% in test [1]; 9.75% (active) in test [2]; -59.4% (active) in [3]; -28.1% (active) in test [4]; -52.7% (active) in [5]; 23% in [6]. In addition, the growth in test [7] is -61.4% (active); in test [8], -67.1% (active); in test [9], 1.58% (active); in test [10], -58.2% (active); in [11] it was -66.1% (active); in test [12], -67.4% (active). Further, the growth in [13] was 29.2%; in test [14], -63.1% (active); in test [15], 13.9%; in test [16], -45.6% (active); in [17], -42.8% (active); in [18], -81.9% (active). In addition, the growth in test [19] was -53.8% (active).
Regarding `COc1ccc2c(c1)c(-c1cc3nc(-c4cn(C)c5ncccc45)cc(N)n3n1)cn2C`, the growth in [1] is -27.2% (active); in test [2] it was -31.2% (active); in test [3], -95.3% (active); in test [4], -82.8% (active); in test [5], -77.3% (active); in test [6], 11.9%. Moreover, the growth in [7] was -79.4% (active); in test [8], -95.8% (active); in test [9], -78.7% (active); in [10] it was -84.3% (active); in [11] it was -57.7% (active); in test [12] it was -95.5% (active). In addition, the growth was 22.3% in test [13]; -67% (active) in test [14]; -1.31% (active) in [15]; -100% (active) in test [16]; -89.8% (active) in [17]; -100% (active) in test [18]. Besides, the growth in test [19] was -97.2% (active).
As for `COc1ccc(-c2ccc(SCC(=O)Nc3ccc(S(N)(=O)=O)cc3Br)nn2)cc1`, the growth is 72% in [1]; 101% in test [2]; 89.4% in test [3]; 85.1% in test [4]; 89.2% in [5]; 17.9% in test [6]. Also, the growth in test [7] was 60.2%; in test [8], 42.9%; in test [9], 87.9%; in test [10], 101%; in test [11], 84.5%; in [12], 95.7%. Also, the growth in [13] was 23.4%; in [14], 52.4%; in test [15], 73.5%; in test [16], 94.3%; in test [17], 83.2%; in test [18], 98.8%. In test [19], the growth is 99.2%.
Turning to `COc1ccc(/C=C/c2nc3ccccc3n3c(-c4ccc(Cl)cc4)nnc23)cc1`, the growth in [1] was 98.5%; in test [2] it was 72.4%; in [3] it was 104%; in test [4], 91.7%; in test [5], 100%; in test [6] it was 79.4%. Also, the growth in test [7] is 123%; in test [8] it was 90.8%; in [9], 102%; in [10] it was 102%; in [11] it was 93.3%; in test [20], 61.2%. The growth is 94.7% in [13]; 87.5% in [14]; 77.1% in test [15]; 98.6% in test [16]; 81.3% in test [17]; 88.5% in [18]. Moreover, in [19], the growth was 104%.
As for `CCCCCCCCc1ccc(S(=O)(=O)Nc2ccc(CC)cc2C(=O)O)cc1`, the growth in test [1] was 105%; in [2] it was 83%; in test [3], 98.2%; in test [4] it was 102%; in test [5] it was 109%; in [6], 97.4%. The growth in test [7] was 81.2%; in test [8], 101%; in [9] it was 91.1%; in test [10], 99.1%; in test [11], 85.7%; in [20] it was 106%. The growth in test [14] is 92.9%; in test [15], 89.7%; in test [16], 80.3%; in test [17], 81.3%; in test [18], 99.9%; in [19] it was 104%.
For `O=S(=O)(Nc1cccc(-n2cnc3cc(-c4ccc(O)cc4)ccc32)c1)C1CC1`, the growth is 27.5% in test [1]; 8.55% (active) in test [2]; 46.1% in [3]; 42.4% in test [4]; 4.76% (active) in test [5]; 31.9% in [6]. The growth in [7] was 11.9%; in [8], -11.6% (active); in [9], 68.4%; in [10], 29.7%; in [11], 27.2%; in test [12], 16.7%. Besides, the growth in [13] is 37.7%; in test [14], 17.6%; in [15], 40%; in test [16], 12.6%; in test [17], 34.5%; in test [19], 43.6%.
Take `COc1cc2c(c(OC)c1OC)C(=O)CC(c1cccc(NC(=O)c3cc(NC(=O)[C@@H](N)CO)ccc3C)c1)O2` (some centres undefined): the growth in test [1] is 119%; in [2] it was 91.4%; in test [3] it was 103%; in test [4], 111%; in test [5], 119%; in test [6], 111%. The growth in test [7] was 101%; in test [8], 99.7%; in test [9], 104%; in test [10], 119%; in test [11], 110%; in [12], 102%. For the same compound, the growth is 109% in test [13]; 112% in [14]; 107% in [15]; 104% in [16]; 109% in test [17]; 109% in [19].
As to `OCC1(CCCc2ccccc2)CCCN(c2nccc3ccccc23)C1` (centres undefined), the growth in test [1] is 68.3%; in test [2], 18.6%; in test [3], 24.8%; in test [4], 52.1%; in test [5], 61.1%; in test [6], 61.8%. The growth in [7] was 17%; in test [8], 43.1%; in test [9], 10.6%; in test [10] it was 8.76% (active); in [11] it was 27.7%; in [20], 40.5%. Besides, the growth in test [13] is 44.2%; in test [14], 40.1%; in test [15], 52.2%; in test [16], -60% (active); in test [17], 38.7%; in test [18], 35.8%. The growth in test [19] was 32.4%.
For the compound `COc1cc2c(c(OC)c1OC)C(=O)CC(c1cccc(NC(=O)c3cc(NC(=O)[C@H](C)N)ccc3Cl)c1)O2` (some centres undefined), the growth in test [1] is 36%; in test [2], 9.72% (active); in [3], 45.5%; in test [4] it was 52.5%; in test [5], 32.1%; in test [6] it was 50.5%. For the same compound, the growth in test [7] was 110%; in test [8], 44.3%; in test [9], 62.9%; in test [10] it was 44.3%; in test [11] it was 24.5%; in test [20], 76.1%. Further, the growth is 67.1% in test [13]; 20.9% in test [14]; 22% in [15]; 24.9% in [16]; 34% in test [17]; 15.7% in [18]. The growth in test [19] was 63%.
For `O=C(N=Nc1c(O)[nH]c2ccc(Cl)cc12)c1ccc2nc(-c3ccccc3)[nH]c2c1`, the growth was 10.9% in test [1]; 29.3% in [2]; 8.71% (active) in test [3]; -33.1% (active) in test [4]; 59.1% in test [5]; 21.8% in test [6]. Also, the growth in test [7] was 63.6%; in test [8], 34%; in test [9], 109%; in test [10] it was 68.6%; in [11] it was 95.4%; in test [20], 91.7%. The growth in test [13] is -52.5% (active); in test [14] it was -71.3% (active); in test [15], 51.1%; in test [16] it was 94.3%; in test [17] it was 21.7%; in [19], 44.3%.
